About 8,800 targets were measured; listed, in parts, are those with a hit and a random draw of the rest. About 0.5% of all pairs of compound and target were hits.

Sequence of UniProt Q8N5S9 (Q8N5S9 whole entry, looked up): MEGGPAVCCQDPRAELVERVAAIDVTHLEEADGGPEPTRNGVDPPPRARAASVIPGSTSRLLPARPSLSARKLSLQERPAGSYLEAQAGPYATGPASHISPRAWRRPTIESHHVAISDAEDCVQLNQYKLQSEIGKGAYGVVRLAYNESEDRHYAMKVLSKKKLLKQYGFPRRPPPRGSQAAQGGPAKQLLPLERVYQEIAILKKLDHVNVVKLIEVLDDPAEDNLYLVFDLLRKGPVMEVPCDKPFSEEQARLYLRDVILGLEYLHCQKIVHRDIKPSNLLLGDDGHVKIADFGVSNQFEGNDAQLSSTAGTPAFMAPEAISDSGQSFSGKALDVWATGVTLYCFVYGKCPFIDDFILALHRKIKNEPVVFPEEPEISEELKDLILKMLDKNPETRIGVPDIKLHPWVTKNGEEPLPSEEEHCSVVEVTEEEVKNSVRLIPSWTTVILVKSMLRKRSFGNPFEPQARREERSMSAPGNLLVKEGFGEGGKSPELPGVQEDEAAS
Sequence of UniProt O14981 (O14981 whole entry, looked up): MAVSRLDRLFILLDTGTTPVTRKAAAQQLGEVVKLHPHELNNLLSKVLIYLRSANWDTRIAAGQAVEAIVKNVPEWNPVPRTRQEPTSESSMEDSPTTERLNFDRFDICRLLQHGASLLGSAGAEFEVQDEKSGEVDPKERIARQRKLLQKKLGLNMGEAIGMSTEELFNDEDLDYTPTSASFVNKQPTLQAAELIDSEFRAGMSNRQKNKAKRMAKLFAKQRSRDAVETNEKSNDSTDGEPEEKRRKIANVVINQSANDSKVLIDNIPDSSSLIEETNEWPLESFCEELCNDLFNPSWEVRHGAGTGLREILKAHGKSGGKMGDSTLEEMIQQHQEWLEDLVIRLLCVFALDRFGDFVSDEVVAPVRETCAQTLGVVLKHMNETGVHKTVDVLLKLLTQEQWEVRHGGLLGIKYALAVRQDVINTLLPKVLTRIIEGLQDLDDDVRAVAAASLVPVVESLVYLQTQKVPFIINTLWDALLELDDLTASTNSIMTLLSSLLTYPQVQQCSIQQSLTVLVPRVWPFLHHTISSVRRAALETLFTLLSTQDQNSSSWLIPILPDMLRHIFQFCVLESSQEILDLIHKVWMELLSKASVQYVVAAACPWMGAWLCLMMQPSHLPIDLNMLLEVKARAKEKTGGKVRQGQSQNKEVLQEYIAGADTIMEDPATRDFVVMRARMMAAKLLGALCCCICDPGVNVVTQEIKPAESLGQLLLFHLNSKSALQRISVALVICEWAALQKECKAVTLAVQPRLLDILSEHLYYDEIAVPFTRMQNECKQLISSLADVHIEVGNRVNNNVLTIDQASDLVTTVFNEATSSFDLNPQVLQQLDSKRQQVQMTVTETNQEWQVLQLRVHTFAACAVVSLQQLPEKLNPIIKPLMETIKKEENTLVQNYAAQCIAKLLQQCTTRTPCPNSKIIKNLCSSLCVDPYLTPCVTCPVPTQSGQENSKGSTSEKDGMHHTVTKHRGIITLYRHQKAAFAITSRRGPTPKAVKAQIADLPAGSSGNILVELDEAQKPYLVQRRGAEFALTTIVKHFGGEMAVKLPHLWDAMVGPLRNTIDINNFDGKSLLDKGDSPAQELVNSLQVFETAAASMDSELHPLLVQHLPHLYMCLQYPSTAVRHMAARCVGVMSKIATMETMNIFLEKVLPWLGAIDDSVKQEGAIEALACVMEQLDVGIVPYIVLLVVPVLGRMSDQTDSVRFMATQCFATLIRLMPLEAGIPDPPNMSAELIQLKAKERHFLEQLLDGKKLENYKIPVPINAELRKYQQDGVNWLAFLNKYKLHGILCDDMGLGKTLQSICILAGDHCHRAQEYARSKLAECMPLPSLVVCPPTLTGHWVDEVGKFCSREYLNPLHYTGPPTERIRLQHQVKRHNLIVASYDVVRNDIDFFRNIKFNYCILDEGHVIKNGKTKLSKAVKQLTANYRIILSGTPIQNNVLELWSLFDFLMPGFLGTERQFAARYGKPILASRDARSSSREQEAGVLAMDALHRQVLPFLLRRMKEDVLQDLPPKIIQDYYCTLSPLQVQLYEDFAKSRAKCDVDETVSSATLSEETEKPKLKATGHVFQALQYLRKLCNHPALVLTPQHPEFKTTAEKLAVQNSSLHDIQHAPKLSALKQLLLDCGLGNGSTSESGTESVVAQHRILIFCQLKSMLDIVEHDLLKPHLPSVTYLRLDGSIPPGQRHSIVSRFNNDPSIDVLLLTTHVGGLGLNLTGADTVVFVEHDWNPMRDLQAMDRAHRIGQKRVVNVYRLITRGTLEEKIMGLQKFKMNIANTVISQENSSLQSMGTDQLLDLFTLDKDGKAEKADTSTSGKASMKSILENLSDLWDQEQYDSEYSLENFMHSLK
Sequence of UniProt Q8N960 (Q8N960 whole entry, looked up): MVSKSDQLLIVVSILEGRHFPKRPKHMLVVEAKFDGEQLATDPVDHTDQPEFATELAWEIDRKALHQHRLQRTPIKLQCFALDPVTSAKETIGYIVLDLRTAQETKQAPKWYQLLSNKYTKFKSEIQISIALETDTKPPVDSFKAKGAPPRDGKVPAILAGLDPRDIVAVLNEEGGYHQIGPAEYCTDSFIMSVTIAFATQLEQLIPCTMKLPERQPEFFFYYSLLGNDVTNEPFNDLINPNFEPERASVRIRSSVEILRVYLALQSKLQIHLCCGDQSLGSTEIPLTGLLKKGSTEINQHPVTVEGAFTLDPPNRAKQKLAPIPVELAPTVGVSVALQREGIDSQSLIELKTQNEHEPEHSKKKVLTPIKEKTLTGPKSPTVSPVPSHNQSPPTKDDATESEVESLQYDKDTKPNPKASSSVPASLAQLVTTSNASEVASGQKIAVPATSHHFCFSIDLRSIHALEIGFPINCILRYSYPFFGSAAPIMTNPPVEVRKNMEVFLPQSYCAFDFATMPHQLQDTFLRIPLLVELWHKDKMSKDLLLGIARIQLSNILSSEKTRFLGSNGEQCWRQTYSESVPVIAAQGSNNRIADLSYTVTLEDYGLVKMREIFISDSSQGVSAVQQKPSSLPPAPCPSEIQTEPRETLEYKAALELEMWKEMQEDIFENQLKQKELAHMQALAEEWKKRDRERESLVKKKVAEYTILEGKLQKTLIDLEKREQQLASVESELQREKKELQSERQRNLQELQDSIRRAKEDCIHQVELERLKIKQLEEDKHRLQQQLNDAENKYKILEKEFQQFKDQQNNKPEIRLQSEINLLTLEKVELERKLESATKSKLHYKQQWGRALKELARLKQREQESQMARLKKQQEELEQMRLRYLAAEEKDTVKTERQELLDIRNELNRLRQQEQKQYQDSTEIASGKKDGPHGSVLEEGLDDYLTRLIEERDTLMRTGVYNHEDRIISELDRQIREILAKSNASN
Sequence of UniProt Q9H3Q1 (Q9H3Q1 whole entry, looked up): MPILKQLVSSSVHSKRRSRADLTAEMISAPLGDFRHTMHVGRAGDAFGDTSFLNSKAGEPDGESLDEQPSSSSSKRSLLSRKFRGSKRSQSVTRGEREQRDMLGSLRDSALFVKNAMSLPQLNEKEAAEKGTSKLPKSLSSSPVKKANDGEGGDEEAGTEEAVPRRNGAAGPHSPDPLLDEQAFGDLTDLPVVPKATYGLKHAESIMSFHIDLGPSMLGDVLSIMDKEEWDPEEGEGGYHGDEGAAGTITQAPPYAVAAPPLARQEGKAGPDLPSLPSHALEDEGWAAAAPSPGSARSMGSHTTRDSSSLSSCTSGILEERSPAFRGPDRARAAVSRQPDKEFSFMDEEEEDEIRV
Sequence of UniProt Q86WR0 (Q86WR0 whole entry, looked up): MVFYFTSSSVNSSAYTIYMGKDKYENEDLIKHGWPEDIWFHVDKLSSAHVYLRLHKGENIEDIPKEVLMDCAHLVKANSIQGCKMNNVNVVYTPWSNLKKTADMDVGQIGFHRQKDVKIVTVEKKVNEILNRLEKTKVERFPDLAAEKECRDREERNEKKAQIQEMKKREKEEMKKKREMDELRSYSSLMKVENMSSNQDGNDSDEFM
Sequence of UniProt P24863 (P24863 whole entry, looked up): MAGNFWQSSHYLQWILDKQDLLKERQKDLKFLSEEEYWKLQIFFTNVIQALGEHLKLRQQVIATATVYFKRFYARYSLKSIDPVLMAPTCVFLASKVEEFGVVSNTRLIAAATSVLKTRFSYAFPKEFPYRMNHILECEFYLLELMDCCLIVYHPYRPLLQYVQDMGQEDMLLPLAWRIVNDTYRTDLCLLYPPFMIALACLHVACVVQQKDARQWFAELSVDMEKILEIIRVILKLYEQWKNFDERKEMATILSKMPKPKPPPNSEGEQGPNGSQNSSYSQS
Sequence of UniProt Q9Y6H1 (Q9Y6H1 whole entry, looked up): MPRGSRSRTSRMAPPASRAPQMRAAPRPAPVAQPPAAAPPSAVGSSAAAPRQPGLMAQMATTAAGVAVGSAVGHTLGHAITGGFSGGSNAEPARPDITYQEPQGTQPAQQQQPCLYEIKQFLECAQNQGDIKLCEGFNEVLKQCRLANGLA
Sequence of UniProt O95319 (O95319 whole entry, looked up): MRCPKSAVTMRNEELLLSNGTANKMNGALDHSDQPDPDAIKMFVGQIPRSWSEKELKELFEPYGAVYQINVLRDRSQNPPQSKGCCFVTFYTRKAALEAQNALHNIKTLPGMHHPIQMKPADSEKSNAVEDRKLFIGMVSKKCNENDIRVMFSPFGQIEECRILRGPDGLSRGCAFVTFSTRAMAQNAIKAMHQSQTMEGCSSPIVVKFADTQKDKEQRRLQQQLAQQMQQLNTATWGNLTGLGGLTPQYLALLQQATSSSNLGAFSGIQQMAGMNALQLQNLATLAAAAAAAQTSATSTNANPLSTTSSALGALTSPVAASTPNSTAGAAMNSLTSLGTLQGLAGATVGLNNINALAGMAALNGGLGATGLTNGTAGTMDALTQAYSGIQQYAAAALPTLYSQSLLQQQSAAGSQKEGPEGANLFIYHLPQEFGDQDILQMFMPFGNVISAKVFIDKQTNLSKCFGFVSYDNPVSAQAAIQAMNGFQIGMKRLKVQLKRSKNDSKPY
Sequence of UniProt Q8N4Q1 (Q8N4Q1 whole entry, looked up): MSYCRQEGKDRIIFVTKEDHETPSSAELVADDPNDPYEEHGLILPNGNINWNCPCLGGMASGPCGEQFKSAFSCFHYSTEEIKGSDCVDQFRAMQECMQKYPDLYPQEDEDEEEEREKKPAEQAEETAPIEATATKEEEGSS

Compound in the first assay: COC(=O)[C@H](CCSC)NC(=O)C1=C(C=C(C=C1)NC[C@H](CS)N)C2=CC=CC=C2
Nature of the assay: log2 fold change, soluble protein after heating vs DMSO (PISA); higher = thermal stabilisation; K562 lysate, 10 uM; active = over 0.2 and 3.5 SD of the protein, either way, in both replicates (recomputed). The method, boiled down: (§1)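 To prepare the extract, K562 pellets were dounce-homogenised in PBS pH 7.4 with 1 mM MgCl2, giving crude material at 1 mg/mL protein. This was treated with 10 μM compound for 30 min, then heated in aliquots for 3 min over 48°C-58°C before pooling and addition of NP-40 to 0.5% at 4°C. Centrifugation at 21,000xg for 90 min left soluble protein in the supernatant, which TMTpro 16plex LC-MS/MS quantified with equalised channel sums. Results are log-two fold changes in thermal stability compared with solvent controls, from duplicates.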
For BRD4 (UniProt O60885), the log2 fold change is 0.03 (inactive).

As to CAMKK1 isoform 2 (UniProt Q8N5S9), the log2 fold change was 0.126 (inactive).

Take ATG13 isoform 2 (UniProt O75143): the log2 fold change is -0.045 (inactive).

Take ATAD1 (UniProt Q8NBU5): the log2 fold change is -0.042 (inactive).

BSDC1 (UniProt Q9NW68): the log2 fold change is -0.149 (inactive).

Take ATP5PF isoform 2 (UniProt P18859): the log2 fold change is -0.061 (inactive).

Turning to CAD (UniProt P27708), the log2 fold change is 0.067 (inactive).

In the case of CHCHD2 (UniProt Q9Y6H1), the log2 fold change is -0.126 (inactive).

For CHCHD4 isoform 2 (UniProt Q8N4Q1), the log2 fold change was -0.039 (inactive).

For CCNC (UniProt P24863), the log2 fold change was 0.039 (inactive).

Turning to CELF2 isoform 3 (UniProt O95319), the log2 fold change was -0.031 (inactive).

On to CEP120 (UniProt Q8N960), for which the log2 fold change is -0.117 (inactive).

Regarding CCDC25 (UniProt Q86WR0), the log2 fold change was 0.083 (inactive).

Consider CELF1 isoform 4 (UniProt Q92879), for which the log2 fold change is -0.031 (inactive).

As to BNIP1 (UniProt Q12981), the log2 fold change is -0.037 (inactive).

With CHD5 (UniProt Q8TDI0), the log2 fold change is 0.033 (inactive).

Consider ATP2B4 (UniProt P23634), for which the log2 fold change was -0.041 (inactive).

As for CANX isoform 2 (UniProt P27824), the log2 fold change was -0.015 (inactive).

Consider BCKDK (UniProt O14874), for which the log2 fold change is 0.066 (inactive).

For the target CCAR2 (UniProt Q8N163), the log2 fold change was 0.011 (inactive).

On to CDC40 (UniProt O60508), for which the log2 fold change is 0.069 (inactive).

For the target CDK5RAP2 (UniProt Q96SN8), the log2 fold change is 0.012 (inactive).

Consider CD63 (UniProt P08962), for which the log2 fold change is -0.055 (inactive).

As for ATR (UniProt Q13535), the log2 fold change was -0.193 (inactive).

For the target CCDC47 (UniProt Q96A33), the log2 fold change was -0.037 (inactive).

Turning to CCNA2 (UniProt P20248), the log2 fold change was -0.012 (inactive).

With CHD4 isoform 2 (UniProt Q14839), the log2 fold change is 0.087 (inactive).

Regarding CENPQ (UniProt Q7L2Z9), the log2 fold change is 0.025 (inactive).

In the case of BLM (UniProt P54132), the log2 fold change was 0.018 (inactive).

Turning to ATP6V0A2 (UniProt Q9Y487), the log2 fold change is -0.027 (inactive).

As to BTAF1 (UniProt O14981), the log2 fold change is 0.008 (inactive).

For the target CDC42EP4 (UniProt Q9H3Q1), the log2 fold change was -0.054 (inactive).

Regarding BMS1 (UniProt Q14692), the log2 fold change was 0.01 (inactive).

CDK9 isoform 2 (UniProt P50750): the log2 fold change is -0.033 (inactive).

In the case of C12orf45 (UniProt Q8N5I9), the log2 fold change is -0.06 (inactive).

As to BCKDHB (UniProt P21953), the log2 fold change was 0.107 (inactive).

CDC45 isoform 3 (UniProt O75419): the log2 fold change is 0.019 (inactive).

BUD23 isoform 3 (UniProt O43709): the log2 fold change is 0.036 (inactive).

On to CARD9 (UniProt Q9H257), for which the log2 fold change is 0.068 (inactive).

Compound in the next assay: COc1cc(Nc2ncc3c(n2)-c2ccc(Cl)cc2C(c2c(F)cccc2OC)=NC3)ccc1C(=O)O [alisertib]
The description is as above. The method, boiled down:
as §1
Take BRD4 (UniProt O60885): the log2 fold change was 0.038 (inactive).

Take CAMKK1 isoform 2 (UniProt Q8N5S9): the log2 fold change is -0.033 (inactive).

Regarding ATG13 isoform 2 (UniProt O75143), the log2 fold change was 0.038 (inactive).

In the case of ATAD1 (UniProt Q8NBU5), the log2 fold change was -0.119 (inactive).

As to BSDC1 (UniProt Q9NW68), the log2 fold change is 0.026 (inactive).

In the case of ATP5PF isoform 2 (UniProt P18859), the log2 fold change is -0.005 (inactive).

As for CAD (UniProt P27708), the log2 fold change is -0.007 (inactive).

Regarding CHCHD2 (UniProt Q9Y6H1), the log2 fold change was -0.051 (inactive).

Turning to CHCHD4 isoform 2 (UniProt Q8N4Q1), the log2 fold change was 0.024 (inactive).

On to CCNC (UniProt P24863), for which the log2 fold change is 0.009 (inactive).

Consider CELF2 isoform 3 (UniProt O95319), for which the log2 fold change is 0.037 (inactive).

Take CEP120 (UniProt Q8N960): the log2 fold change was 0.141 (inactive).

For CCDC25 (UniProt Q86WR0), the log2 fold change was -0.027 (inactive).

As for CELF1 isoform 4 (UniProt Q92879), the log2 fold change was 0.048 (inactive).

With BNIP1 (UniProt Q12981), the log2 fold change was 0.004 (inactive).

For CHD5 (UniProt Q8TDI0), the log2 fold change was -0.016 (inactive).

ATP2B4 (UniProt P23634): the log2 fold change was -0.104 (inactive).

For CANX isoform 2 (UniProt P27824), the log2 fold change is -0.008 (inactive).

With BCKDK (UniProt O14874), the log2 fold change was 0.023 (inactive).

Regarding CCAR2 (UniProt Q8N163), the log2 fold change was 0.014 (inactive).

CDC40 (UniProt O60508): the log2 fold change was -0.049 (inactive).

For the target CDK5RAP2 (UniProt Q96SN8), the log2 fold change is -0.007 (inactive).

Regarding CD63 (UniProt P08962), the log2 fold change was 0.01 (inactive).

As for ATR (UniProt Q13535), the log2 fold change was 0.115 (inactive).

For CCDC47 (UniProt Q96A33), the log2 fold change is 0.037 (inactive).

For CCNA2 (UniProt P20248), the log2 fold change is -0.029 (inactive).

Turning to CHD4 isoform 2 (UniProt Q14839), the log2 fold change was 0.016 (inactive).

On to CENPQ (UniProt Q7L2Z9), for which the log2 fold change is 0 (inactive).

Turning to BLM (UniProt P54132), the log2 fold change was -0.025 (inactive).

On to ATP6V0A2 (UniProt Q9Y487), for which the log2 fold change was 0.015 (inactive).

Consider BTAF1 (UniProt O14981), for which the log2 fold change is 0.018 (inactive).

For CDC42EP4 (UniProt Q9H3Q1), the log2 fold change is -0.085 (inactive).

For the target BMS1 (UniProt Q14692), the log2 fold change was 0.035 (inactive).

For the target CDK9 isoform 2 (UniProt P50750), the log2 fold change is -0.003 (inactive).

Turning to C12orf45 (UniProt Q8N5I9), the log2 fold change was 0.016 (inactive).

BCKDHB (UniProt P21953): the log2 fold change was -0.019 (inactive).

On to CDC45 isoform 3 (UniProt O75419), for which the log2 fold change was 0.023 (inactive).

For BUD23 isoform 3 (UniProt O43709), the log2 fold change was 0.082 (inactive).

As for CARD9 (UniProt Q9H257), the log2 fold change was -0.004 (inactive).
